According to PubChem BioAssay (NCI):
Compounds without any hit were thinned out: in the full panel of roughly 79,000, 15% have a hit. Activity calls are given as the source filed them. No stated cut-off is given here; in the data, active means growth inhibition above about 70%; inactive means the rest.

Legend:
[1] = NCI Yeast Anticancer Drug Screen. Data for the rad52 strain (AID 147);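 further: 0% = growth of vehicle-treated control cultures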; conditions: S. cerevisiae rad52 mutant growth inhibition, active compounds read high
How it was run: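 Yeast strain carrying a DNA damage repair alteration was exposed to test compounds. Growth inhibition was measured relative to vehicle-treated controls.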

[2] = NCI Yeast Anticancer Drug Screen. Data for the wt1 strain (AID 149);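 further: 0% = growth of vehicle-treated wt1 cultures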; conditions: S. cerevisiae wt1 strain (SPY 50644) growth inhibition, active compounds read high
How it was run: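 Measured: growth of wt1 yeast under compound versus vehicle treatment, reported as inhibition.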

[3] = NCI Yeast Anticancer Drug Screen. Data for the rad50EPP+ strain (AID 151);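 further: 0% = growth of vehicle-treated control cultures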; conditions: S. cerevisiae rad50 mutant strain, active compounds read high
How it was run: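 Yeast strain carrying rad50 alteration (rad50EPP+) exposed to compounds; growth inhibition measured relative to vehicle-treated controls.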

[4] = NCI Yeast Anticancer Drug Screen. Data for the mgt1 strain (AID 153); conditions: S. cerevisiae mgt1 mutant growth inhibition, active compounds read high
How it was run: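 Yeast mgt1 strain (DNA repair/cell-cycle alteration panel) exposed to compounds; growth inhibition measured relative to vehicle-treated controls.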

[5] = NCI Yeast Anticancer Drug Screen. Data for the rad50 strain (AID 155);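 further: 0% = growth of vehicle-only cultures of the same strain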; conditions: S. cerevisiae rad50 strain growth inhibition, active compounds read high
How it was run: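 Growth of the mutant yeast was measured after compound exposure and referenced to vehicle-treated cultures.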

[6] = NCI Yeast Anticancer Drug Screen. Data for the mec2-1 strain (AID 157); conditions: S. cerevisiae mec2-1 strain, active compounds read high
How it was run: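 mec2-1 yeast strain, carrying an alteration in DNA damage repair or cell cycle control, was exposed to compounds; growth inhibition was measured relative to vehicle-treated controls.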

[7] = NCI Yeast Anticancer Drug Screen. Data for the rad14 strain (AID 159);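 further: 0% = growth of vehicle-treated control cultures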; conditions: S. cerevisiae rad14 strain growth inhibition, active compounds read high
How it was run: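 Here, inhibition of yeast growth was measured after compound exposure, using a strain with a genetic defect in DNA damage repair and vehicle-treated cultures as the reference.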

[8] = NCI Yeast Anticancer Drug Screen. Data for the sgs1 mgt1 strain (AID 161);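 further: 0% = growth of cultures given vehicle only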; conditions: S. cerevisiae sgs1 mgt1 strain, active compounds read high
How it was run: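 Growth of a repair-deficient yeast mutant was monitored after compound treatment and expressed as inhibition relative to vehicle-treated cultures.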

[9] = NCI Yeast Anticancer Drug Screen. Data for the CLN2oe strain (AID 163);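 further: 0% = growth of vehicle-only control cultures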; conditions: S. cerevisiae CLN2oe strain, active compounds read high
How it was run: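 Yeast cells carrying a defined cell-cycle control alteration were exposed to test compounds. Growth inhibition was scored against vehicle-treated control cultures.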

[10] = NCI Yeast Anticancer Drug Screen. Data for the cln2 rad14 strain (AID 165);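 further: 0% = growth equal to vehicle treated cultures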; conditions: S. cerevisiae cln2 rad14 strain, active compounds read high
How it was run: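 Yeast carrying cln2 and rad14 alterations (cell cycle control and DNA damage repair) were exposed to compounds. Growth inhibition was measured against vehicle-treated controls.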

[11] = NCI Yeast Anticancer Drug Screen. Data for the bub3 strain (AID 167); conditions: S. cerevisiae bub3 mutant strain, active compounds read high
How it was run: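 Whole-cell yeast assay. The mutant strain was incubated with compounds, and growth inhibition was determined by comparison with vehicle-treated cells.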

[12] = NCI Yeast Anticancer Drug Screen. Data for the wt2 strain (AID 169);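 further: 0% = growth of vehicle-treated yeast cultures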; conditions: S. cerevisiae wt2 strain growth inhibition, active compounds read high
How it was run: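 Yeast cells were exposed to test compounds, and growth inhibition was measured relative to vehicle-treated controls.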

[13] = NCI Yeast Anticancer Drug Screen. Data for the mlh1 strain (AID 171);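 further: 0% = growth of vehicle-treated control cultures of the same strain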; conditions: S. cerevisiae mlh1 strain growth inhibition, active compounds read high
How it was run: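 Yeast carrying a defined genetic alteration in DNA damage repair or cell cycle control were exposed to test compounds. Growth inhibition was measured relative to vehicle-treated controls.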

[14] = NCI Yeast Anticancer Drug Screen. Data for the sgs1 strain (AID 173);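 further: 0% = growth of vehicle-only control cultures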; conditions: S. cerevisiae sgs1 mutant, active compounds read high
How it was run: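 Yeast mutant strains carrying defined defects in DNA damage repair or cell cycle control were exposed to test compounds. Growth inhibition was scored against vehicle-treated controls.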

[15] = NCI Yeast Anticancer Drug Screen. Data for the mlh1 rad18 strain (AID 175); conditions: S. cerevisiae mlh1 rad18 strain growth inhibition, active compounds read high
How it was run: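 Growth inhibition of the yeast strain was measured after compound exposure and expressed relative to vehicle-treated controls. The strain carries defined defects in DNA damage repair.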

[16] = NCI Yeast Anticancer Drug Screen. Data for the rad18 strain (AID 177); conditions: S. cerevisiae rad18 mutant growth inhibition, active compounds read high
How it was run: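 Yeast carrying a defined DNA damage repair alteration were exposed to compounds. Growth inhibition was expressed relative to vehicle-treated controls.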

[17] = at 5.0 µM (retest, dose inferred, filed as 0.5)
[18] = at 50.0 µM (retest, dose inferred, filed as 5.0)

Measured: growth inhibition

CCCCCCCCCCCNC=O
active: [1]; at 100.0 µM 98% | [2]; at 100.0 µM 98% | [3]; at 100.0 µM 97% | [4]; at 33.0 µM 72% | [4]; at 100.0 µM 98% | [5]; [18] 96% | [5]; at 50.0 µM 89.9% | [5]; at 100.0 µM 98% | [6]; [18] 96% | [6]; at 50.0 µM 91.3% | [6]; at 100.0 µM 98% | [7]; at 100.0 µM 98% | [8]; [18] 93% | [8]; at 50.0 µM 92.5% | [9]; at 100.0 µM 98% | [10]; [18] 94% | [10]; at 50.0 µM 88% | [11]; [18] 97% | [11]; at 50.0 µM 89.4% | [11]; at 100.0 µM 98% | [12]; at 100.0 µM 98% | [13]; at 100.0 µM 98% | [14]; at 100.0 µM 99% | [15]; [18] 97% | [15]; at 50.0 µM 88.6% | [16]; at 100.0 µM 98%
inactive: [1]; at 1.2 µM -33% | [1]; at 3.7 µM -30% | [1]; at 11.0 µM -39% | [1]; at 33.0 µM 34% | [2]; at 1.2 µM -18% | [2]; at 3.7 µM -10% | [2]; at 11.0 µM -9% | [2]; at 33.0 µM 1% | [3]; at 1.2 µM -14% | [3]; at 3.7 µM -11% | [3]; at 11.0 µM 0% | [3]; at 33.0 µM 15% | [4]; at 1.2 µM -30% | [4]; at 3.7 µM -19% | [4]; at 11.0 µM -18% | [5]; at 1.2 µM -16% | [5]; at 3.7 µM -19% | [5]; [17] 1% | [5]; at 11.0 µM -41% | [5]; at 33.0 µM 29% | [6]; at 1.2 µM -22% | [6]; at 3.7 µM -21% | [6]; [17] 7% | [6]; at 11.0 µM -20% | [6]; at 33.0 µM 21% | [7]; at 1.2 µM -7% | [7]; at 3.7 µM -17% | [7]; at 11.0 µM -4% | [7]; at 33.0 µM 30% | [8]; [17] 9% | [9]; at 1.2 µM -15% | [9]; at 3.7 µM -14% | [9]; at 11.0 µM -27% | [9]; at 33.0 µM -20% | [10]; [17] 42% | [11]; at 1.2 µM -21% | [11]; at 3.7 µM -14% | [11]; [17] 22% | [11]; at 11.0 µM -12% | [11]; at 33.0 µM 21% | [12]; at 1.2 µM -45% | [12]; at 3.7 µM -39% | [12]; at 11.0 µM -33% | [12]; at 33.0 µM -5% | [13]; at 1.2 µM -17% | [13]; at 3.7 µM -19% | [13]; at 11.0 µM -11% | [13]; at 33.0 µM 69% | [14]; at 1.2 µM -14% | [14]; at 3.7 µM -17% | [14]; at 11.0 µM -19% | [14]; at 33.0 µM 3% | [15]; [17] -14% | [16]; at 1.2 µM -22% | [16]; at 3.7 µM -22% | [16]; at 11.0 µM -15% | [16]; at 33.0 µM 54%

CC(C(=O)N1C(=O)N(C(=O)C(C)C(O)c2ccccc2)C2CCCCC21)C(O)c1ccccc1 (stereo unspecified)
active: [5]; at 50.0 µM 97.1% | [6]; at 50.0 µM 97.2% | [8]; at 50.0 µM 97.5% | [10]; [17] 87% | [10]; at 50.0 µM 96.5% | [11]; at 50.0 µM 97.8% | [15]; at 50.0 µM 97.2%
inactive: [1]; at 1.2 µM 5% | [1]; at 3.7 µM 8% | [1]; at 11.0 µM 11% | [1]; at 33.0 µM 11% | [1]; at 100.0 µM 19% | [2]; at 1.2 µM 2% | [2]; at 3.7 µM -1% | [2]; at 11.0 µM 7% | [2]; at 33.0 µM 3% | [2]; at 100.0 µM 12% | [3]; at 1.2 µM 0% | [3]; at 3.7 µM -3% | [3]; at 11.0 µM 0% | [3]; at 33.0 µM 2% | [3]; at 100.0 µM 3% | [4]; at 1.2 µM -4% | [4]; at 3.7 µM 0% | [4]; at 11.0 µM 1% | [4]; at 33.0 µM 1% | [4]; at 100.0 µM 29% | [5]; at 1.2 µM 0% | [5]; at 3.7 µM -9% | [5]; [17] -5% | [5]; at 11.0 µM -7% | [5]; at 33.0 µM 16% | [5]; [18] 8% | [5]; at 100.0 µM 20% | [6]; at 1.2 µM 3% | [6]; at 3.7 µM 1% | [6]; [17] -7% | [6]; at 11.0 µM 2% | [6]; at 33.0 µM 14% | [6]; [18] -2% | [6]; at 100.0 µM 24% | [7]; at 1.2 µM 2% | [7]; at 3.7 µM 1% | [7]; at 11.0 µM 4% | [7]; at 33.0 µM 9% | [7]; at 100.0 µM 20% | [8]; [17] -7% | [8]; [18] 11% | [9]; at 1.2 µM 1% | [9]; at 3.7 µM -2% | [9]; at 11.0 µM 4% | [9]; at 33.0 µM 11% | [9]; at 100.0 µM 15% | [10]; [18] 14% | [11]; at 1.2 µM -2% | [11]; at 3.7 µM -1% | [11]; [17] -13% | [11]; at 11.0 µM -2% | [11]; at 33.0 µM 1% | [11]; [18] -9% | [11]; at 100.0 µM 4% | [12]; at 1.2 µM -2% | [12]; at 3.7 µM -1% | [12]; at 11.0 µM 1% | [12]; at 33.0 µM 7% | [12]; at 100.0 µM 29% | [13]; at 1.2 µM 0% | [13]; at 3.7 µM 0% | [13]; at 11.0 µM 1% | [13]; at 33.0 µM 11% | [13]; at 100.0 µM 26% | [14]; at 1.2 µM 2% | [14]; at 3.7 µM 2% | [14]; at 11.0 µM 0% | [14]; at 33.0 µM 23% | [14]; at 100.0 µM 46% | [15]; [17] 2% | [15]; [18] 1% | [16]; at 1.2 µM 2% | [16]; at 3.7 µM 4% | [16]; at 11.0 µM 5% | [16]; at 33.0 µM 20% | [16]; at 100.0 µM 27%
